# Most compounds without a hit are left out; they make up all but 6.1% or so of the library.
# D1 PAM: enhances dopamine response at the human D1 receptor; 360,000 compounds, 0.036% hits; AID 504651; HEK293 TREx D1 cells, calcium flux, dopamine EC20 potentiation; potentiation, % at 10 µM; in the data active means potentiation above about 30%; further: 0% is about no effect
# Target sequence (P21728 whole entry, looked up): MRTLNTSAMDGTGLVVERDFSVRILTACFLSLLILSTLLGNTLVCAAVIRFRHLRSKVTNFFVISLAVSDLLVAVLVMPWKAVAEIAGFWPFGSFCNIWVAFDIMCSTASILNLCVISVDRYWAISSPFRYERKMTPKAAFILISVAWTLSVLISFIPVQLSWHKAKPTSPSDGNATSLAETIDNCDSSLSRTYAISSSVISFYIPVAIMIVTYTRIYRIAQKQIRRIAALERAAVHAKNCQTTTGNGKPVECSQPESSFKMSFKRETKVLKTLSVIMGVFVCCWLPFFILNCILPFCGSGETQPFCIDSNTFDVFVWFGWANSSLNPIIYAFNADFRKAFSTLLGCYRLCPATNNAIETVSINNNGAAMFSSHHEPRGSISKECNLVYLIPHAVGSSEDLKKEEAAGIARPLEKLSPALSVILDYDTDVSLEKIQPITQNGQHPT
# D1 agonist: human D1 receptor agonism. activation, % at 2 µM. 360,000 compounds, 1% hits. HEK293 T-REx D1 cells, calcium flux, agonist mode; in the data active means activation above about 30%; further: 0% is about no effect
#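 Agonism was scored from calcium flux recorded over 180 s (1 read/s) after pintool compound addition, following a 10-cycle baseline. Cells were inducible force-coupled HEK293 TREx D1, plated overnight at 30 C and loaded with no-wash calcium dye.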
# D3 ag: activates the human D3 dopamine receptor; D3R DiscoveRx beta-arrestin cells, luminescence, 90 min; 410,000 compounds, 0.58% hits; max activation, %; P35462; in the data active means max activation above about 30%; further: 0% is about no effect
#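 Agonist-mode cell screen: cells plated at 1500/well and incubated overnight at 37 °C, then exposed to library compounds for 90 min at 37 °C. Detection reagent was added for 30–60 min at room temperature, and luminescence was read.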
# D1 antag: blocks dopamine activation of the human D1 receptor; HEK293 TREx D1 cells, calcium flux, dopamine EC80; stronger effect = lower value; activity change, negative = inhibition, % at 10 µM; 360,000 compounds, 3.2% hits; AID 504652; in the data active means activity change below about -30%; further: on the % scale 0 is the no-effect control and ±100 the full control effect
#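 After overnight tetracycline induction at 30 C, force-coupled D1 HEK293 cells took up a no-wash calcium dye at room temperature. Compounds were added and monitored 180 s, and the response to EC80 dopamine was then recorded.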
# DRD3 antagonist: D3 dopamine receptor (human) antagonism; AID 652054; max response, negative = inhibition, %; D3R cells, DiscoveRx beta-arrestin luminescence, antagonist mode; stronger effect = lower value; 360,000 compounds, 2.5% hits; in the data active means max response below about -50%; inconclusive means no clear call, values can overlap the other calls; further: on the % scale 0 is the no-effect control and ±100 the full control effect
#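 Cells plated overnight at 1500 cells/well, then exposed to library compounds with dopamine controls for 90 minutes at 37 degrees C. DiscoveRx reagent added for 30–60 minutes at room temperature; luminescence read, quantitative HTS format.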
# * marks the source's active call; other numbers are inactive results; ? = inconclusive; / = no result given; ! = a repeat was not active.
SMILES,D1 PAM,D1 agonist,D3 ag,D1 antag,DRD3 antagonist
CCOC(=O)c1sc(NS(=O)(=O)c2ccc(F)cc2)nc1C,-5,3,4,0,15
CC(C)(C)C(=O)Cn1c(=O)n(-c2ccc(Cl)cc2)c(=O)c2c3c(sc21)CCCC3,2,-1,6,4,/
COc1ccc(NC(=O)Nc2sc(=S)n(C)c2C)cc1,-4,4,-14,-10,-16
COCCNc1nc2c(c(=O)n(C)c(=O)n2C)n1CCCc1ccccc1,/,/,4,/,11
O=S(=O)(CCN1CCN(C(c2ccccc2)c2ccccc2)CC1)C(F)(F)F,-2,4,0,-9,-50*
COc1cc(Cl)ccc1OC1(C)CCN(Cc2ccccc2OC(F)F)C1 (centres undefined),/,/,-18,/,?
COc1ccc(NC(=O)C2CCCN2S(=O)(=O)c2cccs2)c([N+](=O)[O-])c1 (centres undefined),2,5,-12,-6,-17
COCCCNC(=O)c1cc(=O)n(Cc2ccc(Cl)cc2)c2ccccc12,0,5,-2,-31*,9
Cc1ccc(C(=O)NCCc2ccccc2)cc1,2,-5,-3,-15,-15
CCn1c(SCC(=O)NC)nnc1C(C)C,-1,-2,-3,-4,-52*
Cc1ccc(-n2ncc3c(N4CCN(C)CC4)ncnc32)cc1,-1,3,1,-30*,/
Cc1ccc(OC(=O)c2cccc(S(=O)(=O)N3CCCC3)c2)c(-n2nc3ccccc3n2)c1,-9,8,9,-26,-19
Cc1ccccc1-c1nnn(Cc2cccc(S(=O)(=O)N3CCOCC3)c2)n1,-8,13,0,-33*,-2
Cc1cc(C)n2c(Nc3c(C)cccc3C)c(-c3ccccn3)nc2n1,/,/,-12,/,-70*
C(=C\c1ccccc1)/CN1CCN(C(c2cccc3ccccc23)c2nnnn2C2CCCC2)CC1 (centres undefined),/,/,-13,/,-99*
Cc1ccc(NC(=O)CN2CCN(C3CCCCC3)C(=O)C2=O)cc1C,1,2,-7,-1,/
COC(=O)[C@]12CCCCC=C1N(Cc1ccc(Cl)cc1Cl)C(=O)[C@H](CC(=O)N1CCN(C(=O)c3ccco3)CC1)C2,/,/,3,/,3
COc1cc2ncc3c(-c4ccccc4)nn(-c4ccc(C)cc4)c3c2cc1OC,0,1,20,1,/
Cc1ccc(N(C)S(=O)(=O)c2cccc(C(=O)NC3=NCCS3)c2)cc1,-2,0,-1,/,10
COc1ccc(NC(=O)Nc2nnc([C@H]3C[C@H](O)[C@@H](CO)O3)s2)cc1,/,/,3,/,5
Cc1ccc(C(=O)NNC(=S)NC(=O)c2ccco2)cc1,-8,59*,13,-11,2
CCOc1cccc(C2CC(=O)Nc3cc4c(cc32)OCCO4)c1 (centres undefined),0,45*,1,-32*,/
c1cnc2c(c1)ccc1cccnc12,-8,5,-14,0,-76*
COC(=O)c1cc(C#N)c(N2CCN(C)CC2)nc1C,-1,1,-3,6,3
C/C=C/C(=O)Nc1cccc(C2=NOC3(C2)C[C@@H](C(N)=O)N(C(=O)/C(C)=C/C)C3)c1 (some centres undefined),2,2,-4,-31*,26
SMILES,D1 PAM,D1 agonist,D3 ag,D1 antag,DRD3 antagonist
CC(C)(C)[C@@H]1COC(=O)[C@H](Cc2ccc(F)cc2)CC/C=C\C[C@H](CC(=O)N(CCO)Cc2ccccc2)C(=O)N1,/,/,4,/,-14
CC(=O)Nc1ccc(-c2ccnc3c2CC(C(=O)Nc2cccc(C(F)(F)F)c2)O3)cc1 (centres undefined),/,/,-7,/,0
CC(=O)Nc1ccc(N2CCCC(C)C2)c([N+](=O)[O-])c1 (centres undefined),-2,-2,-12,10,-55*
S=C(Nc1cccnc1)Nc1cccc2cnccc12,-6,3,0,-13,3
CCOC(=O)c1c(C)[nH]c(C)c1S(=O)(=O)N1CCC(C(=O)NCc2ccc(F)cc2)CC1,-1,2,7,0,/
CCN(c1ccccc1)S(=O)(=O)c1ccc(NC(=O)c2nc(SC(C)C)ncc2Cl)cc1,1,1,3,10,/
COc1cc(C)c(C(=O)Oc2cc(C)c(C(=O)O)c(O)c2C)c(OC)c1C,-5,-2,-10,-66*,-3
Cc1nc(-c2cccc(NC(=O)Nc3ccc([N+](=O)[O-])cc3)c2)no1,-6,25,-2,-45*,/
O=C1c2cnc3nc(SCc4ccc(Cl)cc4)nn3c2CC2c3ccccc3CCN12 (centres undefined),-10,0,4,4,-14
Cc1ccc(NC(=O)CN2C(=O)COc3ccc(S(=O)(=O)NC4CCCC4)cc32)cc1Cl,4,3,-9,-4,/
COc1ccc2c(c1)CCc1c(C(=O)Nc3c(C)nn(Cc4ccccc4Cl)c3C)noc1-2,-2,18,-8,-40*,/
O=C(c1ccc(CN2CCc3ccccc3C2)cc1)N1CCCCC1,-7,3,-20,11,-73*
CCO[C@H]1OC(C(=O)O)=C[C@@H](c2cn(C(C)=O)c3ccccc23)[C@@H]1CCCO,/,/,7,/,-5
O=C(Nc1cccc(S(=O)(=O)N2CCCCC2)c1)c1ccccc1NS(=O)(=O)c1ccc(F)cc1,-8,41*,-2,-52*,0
O=C1C2CCCN2C(=O)N1CCCN1CCN(c2cccc(Cl)c2)CC1 (centres undefined),-9,8,-13,-10,-50*
COc1ccc(N(CC(=O)NCc2ccco2)S(C)(=O)=O)cc1Cl,-2,2,2,-68*,17
O=C(CSc1ccc([N+](=O)[O-])cc1)Nc1nnc(C2CC2)s1,/,/,-3,/,13
CN(C)c1cc(C(F)(F)F)nc(-c2ccccn2)n1,-5,3,-2,-22,-14
Brc1ccccc1OCCN1CCCC1,/,/,-12,/,-62*
COc1ccc(CN2CCN(c3ccccn3)CC2)cc1OCc1ccccc1,-4,0,-20,-24,-69*
CC(C)C(=O)Nc1cccc(NC(=O)c2cccc(Br)c2)c1,-11,5,3,-32*,9
CCOC(=O)c1ccc(NC(=O)Nc2cc3c(cc2N2CCCC2)n(C)c(=O)n3C)cc1,-5,2,5,-32*,/
CCOc1ccc(NC(=O)Cn2cc(C(=O)c3ccc(F)cc3)c(=O)c3cc4c(cc32)OCO4)cc1,-1,3,-13,-6,/
O=[N+]([O-])c1ccc(-c2ccc(/C=N/O)o2)cc1,0,2,9,9,20
CC(C)(C)c1ccc(C(=O)CSc2nc3ccccc3c(=O)[nH]2)cc1,-2,1,34*,/,47
COCCn1c(SCC(=O)N2CCN(c3ccccc3)CC2)nc2c(c1=O)SC(C)C2 (centres undefined),-7,0,7,-35*,8
